Each structure is given as a SMILES string. The panel holds about 83,000 compounds, 20% with a hit somewhere; the sample as a whole holds those more often.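 Growth was measured after 48 h exposure to one concentration of compound in 96-well plates. Values under 10 count as active.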 Values without a mark were called inactive. Calls of active or inactive are those of the source.

The subject of this experiment is HL-60(TB) leukemia. Put plainly: NCI-60 one-dose screen, 48 h (100 = growth as untreated, 0 = no growth, -100 = all killed). The note with it: 10 µM unless noted.
Regarding `Clc1ccc2[nH]cc(-c3nn4cc(-c5ccncc5)nc4s3)c2c1`, the growth is 89.8%.
The result for `Cc1ccc([C@H]2c3[nH]c4ccccc4c3C[C@H]3C(=O)N(CCCCCCC(=O)NO)CC(=O)N23)s1` reads 50.1%.
The result for `Brc1cc(-c2cc(-c3ccc4c(c3)OCCO4)[nH]n2)cs1` reads 24%; that for `O=C1[C@H]2Cc3c([nH]c4ccccc34)[C@@H](c3ccc(Br)cc3)N2C(=O)CN1C1CCN(Cc2ccccc2)CC1`, -28.4% (active).
`C#CCOc1ccc(-c2csc(NC(=O)C=C)n2)cc1NS(=O)(=O)c1cccc2c(N(C)C)cccc12`: the growth is -4.97% (active).
Turning to `CCCCCCCCCC[C@@H](C)[C@@H]1CC(=O)N[C@H]([C@@H](C)O)C(=O)N[C@@H](C)C(=O)N[C@H](C)C(=O)N[C@@H](CCC(N)=O)C(=O)N[C@H](Cc2ccc(O)cc2)C(=O)N[C@@H](C(C)CC)C(=O)O1` (stereo partly specified), the growth is 65%.
Consider `Cc1ccc(C(=O)NN2C(=O)/C(=C/C=C/c3ccco3)SC2=S)cc1`, for which the growth was 30.4%.
Consider `COC(=O)c1[nH]nc2c1C1(C(=O)N(C)c3ccccc31)C(C#N)=C(N)O2` (stereo unspecified), for which the growth is 107%.
On to `O=C(/C=C/c1csc(Br)n1)NO`, for which the growth is -36.2% (active).
Take `CSc1ccc(C(=NNS(=O)(=O)c2ccc(C)cc2)c2ccc(Cl)cc2)cc1`: the growth is 97.1%.
The result for `CC(=O)OC[C@@]12Oc3c(cccc3-c3ccc(O)c4c3O[C@]3(COC(C)=O)C(=C4O)C(=O)C[C@H](C)[C@@H]3OC(C)=O)C(O)=C1C(=O)C[C@H](C)[C@@H]2OC(C)=O` reads -46.3% (active).

For the origin of these results see PubChem BioAssay (NCI).
